Data: PubChem BioAssay (Tox21)
Inconclusive results are not listed. Activity calls are given as the source filed them. Unless noted, calls follow the shape of the dose curve; as a rule, active = well fitted curve in the direction sought with a large enough effect in the repeat runs; inconclusive = weak or mixed curves; inactive = no such curve, though single readings can be large; an effect the other way counts as inactive or inconclusive.

Legend:
[1] = qHTS assay for identifying genotoxic compounds that show differential cytotoxicity against isogenic chicken DT40 cell lines with known DNA damage response pathways - wild type cell line (AID 743012); also: nearly all actives have a fitted effect of over 60% in size; also: potency is read from the fitted curve at half-maximal effect
Method in brief: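 Wild type DT40, 300 cells/well, ~0.5 h settle at 37 C/5% CO2; compounds in DMSO added by pintool; 40 h at 37 C/5% CO2; CellTiter-Glo, 30 min RT; luminescence.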

[2] = qHTS assay for identifying genotoxic compounds that show differential cytotoxicity against isogenic chicken DT40 cell lines with known DNA damage response pathways - Rev3 mutant cell line (AID 743014); also: nearly all actives have a fitted effect of over 55% in size; also: potency is read from the fitted curve at half-maximal effect
[3] = qHTS assay to identify small molecule antagonists of the androgen receptor (AR) signaling pathway - cell viability counter screen (AID 743033; also: nearly all actives have a fitted effect of over 45% in size)
[4] = qHTS assay to identify small molecule antagonists of the androgen receptor (AR) signaling pathway using the MDA cell line - cell viability counter screen (AID 743041; also: nearly all actives have a fitted effect of over 45% in size)
Method in brief: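 Viability counter screen run alongside the AR antagonist reporter: cells seeded 5 h before compound, R1881 added, 16 h incubation at 37C without CO2, fluorescent CellTiter-Fluor signal quantified.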

[5] = qHTS assay to identify small molecule antagonists of the glucocorticoid receptor (GR) signaling pathway - cell viability counter screen (AID 720693); also: nearly all actives have a fitted effect of over 55% in size
[6] = qHTS assay for identifying genotoxic compounds that show differential cytotoxicity against isogenic chicken DT40 cell lines with known DNA damage response pathways - Rad54/Ku70 mutant cell line (AID 743015); also: nearly all actives have a fitted effect of over 60% in size; also: potency is read from the fitted curve at half-maximal effect
[7] = target: Androgen receptor (Homo sapiens) (UniProt P10275); assay: qHTS assay to identify small molecule antagonists of the androgen receptor (AR) signaling pathway (AID 743035; active = well fitted inhibition curve with a large enough effect in the signal ratio in the repeat runs, not every such curve was filed as active; the % refers to the signal ratio)
Method in brief: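 Fluorescence from a beta-lactamase FRET substrate (LiveBLAzer B/G, 2 h, room temperature) measured inhibition of R1881-stimulated signaling in GeneBLAzer AR-UAS-bla HEK293 cells exposed to compound for 16 h at 37C.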

[8] = target: Androgen receptor (Homo sapiens) (UniProt P10275); assay: qHTS assay to identify small molecule agonists of the androgen receptor (AR) signaling pathway (AID 743036; active = well fitted activation curve with a large enough effect in the signal ratio in the repeat runs, with a control signal flat, not every such curve was filed as active; the % refers to the signal ratio)
Method in brief: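 HEK293 cells stably carrying a UAS-driven beta-lactamase reporter (GeneBLAzer AR-UAS-bla-GripTite) were plated at 2,000 cells/well, rested 4 h at 37C, then exposed to compounds in DMSO for 16 h. LiveBLAzer B/G FRET substrate was added for 2 h at room temperature; fluorescence read.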

[9] = target: Androgen receptor (Homo sapiens) (UniProt P10275); assay: qHTS assay to identify small molecule agonists of the androgen receptor (AR) signaling pathway using the MDA cell line (AID 743040; also: nearly all actives have a fitted effect of over 20% in size)
Method in brief: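 Luminescence from ONE-Glo, read after 30 min at room temperature, reflects MMTV-driven luciferase in MDA-kb2 cells (AR- and GR-responsive). Treatment lasted 16 h at 37C, 0% CO2.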

[10] = target: Androgen receptor (Homo sapiens) (UniProt P10275); assay: qHTS assay to identify small molecule antagonists of the androgen receptor (AR) signaling pathway using the MDA cell line (AID 743042; also: nearly all actives have a fitted effect of over 55% in size)
Method in brief: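 MDA-kb2 cells (human breast carcinoma, stably carrying an MMTV-luciferase reporter responsive to AR and GR) were plated at 3,000 cells/well and preincubated 5 hr at 37C, then given compound plus R1881 agonist for 16 h. ONE-Glo luminescence was read.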

Measured: Potency

Chain of Androgen receptor (Homo sapiens) (P10275 whole entry, looked up): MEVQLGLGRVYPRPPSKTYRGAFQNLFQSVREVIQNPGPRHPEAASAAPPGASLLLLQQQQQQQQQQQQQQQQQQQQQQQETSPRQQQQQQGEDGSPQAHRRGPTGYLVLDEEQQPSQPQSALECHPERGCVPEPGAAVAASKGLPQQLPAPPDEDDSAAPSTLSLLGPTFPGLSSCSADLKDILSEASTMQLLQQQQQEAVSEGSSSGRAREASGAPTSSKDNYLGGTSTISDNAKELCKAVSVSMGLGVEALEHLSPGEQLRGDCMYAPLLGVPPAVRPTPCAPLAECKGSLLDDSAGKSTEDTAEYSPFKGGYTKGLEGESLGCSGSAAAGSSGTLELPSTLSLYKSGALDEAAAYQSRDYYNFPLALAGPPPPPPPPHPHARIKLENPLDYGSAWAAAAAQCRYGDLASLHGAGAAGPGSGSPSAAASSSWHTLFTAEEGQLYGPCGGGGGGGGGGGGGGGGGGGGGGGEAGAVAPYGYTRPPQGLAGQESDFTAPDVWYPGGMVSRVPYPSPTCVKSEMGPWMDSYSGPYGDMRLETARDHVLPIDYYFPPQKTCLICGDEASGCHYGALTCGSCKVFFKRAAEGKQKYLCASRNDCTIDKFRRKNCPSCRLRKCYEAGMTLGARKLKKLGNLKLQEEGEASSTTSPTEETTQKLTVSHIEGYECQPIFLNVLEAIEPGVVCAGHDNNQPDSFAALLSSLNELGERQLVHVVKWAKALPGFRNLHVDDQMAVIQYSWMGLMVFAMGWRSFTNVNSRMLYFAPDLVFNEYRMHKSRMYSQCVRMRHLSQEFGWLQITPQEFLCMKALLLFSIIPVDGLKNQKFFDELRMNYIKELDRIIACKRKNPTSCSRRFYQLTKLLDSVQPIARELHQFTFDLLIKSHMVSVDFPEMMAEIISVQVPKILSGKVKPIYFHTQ

O=c1c2ccccc2nnn1CCl
inactive: [1] | [2] | [3] | [4]

N#Cc1cc2ccccc2c2ccccc12
inactive: [5] | [6] | [4]

O=S1(=O)N=C(O)c2ccccc21
inactive: [1] | [2] | [6] | [3] | [4]

C=CC(C)(CCC=C(C)C)OC(=O)c1ccccc1 (centres undefined)
active: [2] 24.3 µM | [6] 27.3 µM
inactive: [1] | [3] | [4]

CC(C)CCCC(C)CCO (centres undefined)
inactive: [5] | [7] | [8] | [9] | [4] | [10]

O=C1c2cccc(O)c2C(=O)c2c(O)cc(CO)cc21
inactive: [5] | [3] | [4]
active: [6] 24.3 µM

O=C(CCN1CCN2CCCC2C1)N1c2ccccc2Sc2ccc(Cl)cc21 (centres undefined)
inactive: [3] | [8] | [9] | [4] | [10]
active: [1] 10.6 µM | [2] 11.9 µM | [6] 23.7 µM

CN(C)CC[C@@H](c1ccc(Br)cc1)c1ccccn1
inactive: [5] | [3] | [4]

Oc1ccc(Sc2ccc(O)cc2)cc1
inactive: [5] | [4]

CCCC(C)C
inactive: [1] | [2] | [6] | [4]

CC(C)CCCCCCOC(=O)c1ccc(C(=O)OCCCCCCC(C)C)c(C(=O)OCCCCCCC(C)C)c1
inactive: [1] | [2] | [6] | [3] | [4]

SC1CCCC1
inactive: [5] | [3] | [4]

COC(Cc1ccccc1)OC
inactive: [5] | [3] | [4]

Cc1ccccn1
inactive: [1] | [2] | [6] | [3] | [4]

c1ccc(-c2nc[nH]c2-c2ccccc2)cc1
inactive: [5] | [3] | [4]

CC(CN)CCCN (centres undefined)
inactive: [1] | [2] | [6] | [3] | [4]

O=c1[nH]cnc2ccccc12
inactive: [5] | [3] | [4]

CC(C)NCC(O)COc1ccc(CC(N)=O)cc1 (centres undefined)
inactive: [2] | [6] | [3]

C#CCOC(=O)[C@@H](C)Oc1ccc(Oc2ncc(Cl)cc2F)cc1
inactive: [2] | [4]

C=CC[N+]1([C@H]2C[C@H]3[C@@H]4CC[C@H]5C[C@H](OC(C)=O)[C@@H](N6CCCCC6)C[C@]5(C)[C@H]4CC[C@]3(C)[C@H]2OC(=O)CC)CCCCC1
inactive: [3] | [4]

COc1ccc([C@@H]2Sc3ccccc3N(CCN(C)C)C(=O)[C@@H]2OC(C)=O)cc1
inactive: [3] | [4]

C=CCCCCCC
inactive: [6] | [4]

Cc1nc2ccccc2n1Cc1ccc(Cl)cc1
active: [2] 5.31 µM | [6] 4.22 µM
